# Results taken from PubChem BioAssay (NCATS).
# Records with an inconclusive call do not appear. Entries that show only a call come without a potency. Active and inactive are the calls of the source. Unless noted, the call rests on the fitted dose curve; in most records, active means well fitted curve in the direction sought with a large enough effect; inconclusive means small, poorly fitted or top-dose-only effect, or another doubt; inactive means no such curve, though single readings can be large; an effect the other way counts as inactive or inconclusive.
# How the values were obtained:
# [1] = qHTS assay for measurement of the activity of small molecule inhibitors on Zika virus induced Caspase-3 activity in human iPSC derived neural progenitor cells (hNPCs) (AID 1224857); further: nearly all actives have a fitted effect of over 65% in size
# Summary of the method: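 After overnight (16–20 h) culture at 350 cells/well, hNPCs get compound, then ZIKV 2 FFU/cell one hour later. Six hours on, Caspase-Glo 3/7 is added and luminescence measured.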
# [2] = NS1 protein of Zika virus - qHTS assay to identify small molecule inhibitors in human HEK 293 cells (AID 1347053); further: series mostly up to about 46 µM; nearly all actives have a fitted effect of over 55% in size
# Summary of the method: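 HEK 293 cells pretreated with compound for 1 h, then infected with ZIKV MR766 (MOI 0.5) for 24 h at 37 C. NS1 detected by TR-FRET with two anti-NS1 antibodies; normalized to uninfected (0%) and infected (100%) wells.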
# [3] = qHTS of pediatric cancer cell lines to identify multiple opportunities for drug repurposing: Primary screen for TC32 cells (AID 1347089); further: nearly all actives have a fitted effect of over 60% in size
# Summary of the method: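 In the primary qHTS, MIPE compounds were tested at 11 concentrations (0.78 nM to 46 µM) and NPC compounds at 8 (0.59 nM to 46 µM) on TC32 cells for 48 h. CellTiter-Glo luminescence gave viability.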
# [4] = qHTS of pediatric cancer cell lines to identify multiple opportunities for drug repurposing: Primary screen for DAOY cells (AID 1347090); further: nearly all actives have a fitted effect of over 55% in size; further: potency means the concentration at half of the fitted maximal effect
# Summary of the method: (§1)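 Viability measured as metabolically active cells via CellTiter-Glo luminescence following 48 hours of compound exposure, 11-point dilutions in confirmatory testing. 500-1,000 cells/well plated 5 hours before dosing; controls were DMSO and 2.3 µM bortezomib.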
# [5] = qHTS of pediatric cancer cell lines to identify multiple opportunities for drug repurposing: Primary screen for SJ-GBM2 cells (AID 1347091); further: potency means the concentration at half of the fitted maximal effect
# Summary of the method: as §1
# [6] = qHTS of pediatric cancer cell lines to identify multiple opportunities for drug repurposing: Primary screen for A673 cells (AID 1347092); further: nearly all actives have a fitted effect of over 45% in size; further: potency means the concentration at half of the fitted maximal effect
# Summary of the method: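 48 h compound exposure, A673, 500-1,000 cells/well, 37 degrees C/5% CO2. MIPE: 11-point, 0.78 nM-46 µM; NPC: 8-point, 0.59 nM-46 µM (final). Readout CellTiter-Glo luminescence after 15 min RT.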
# [7] = qHTS assay for measurement of the activity of small molecule inhibitors on Zika virus induced Caspase-3 activity in human astrocytoma cells (AID 1224859)
# Summary of the method: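 Inhibition of Zika-induced caspase-3/7 activity: SNB-19 cells, 1 h compound pretreatment, ZIKV 2 FFU/cell for 6 h at 37 C, Caspase-Glo luminescence read-out.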
# [8] = P-glycoprotein substrates identified in KB-8-5-11 adenocarcinoma cell line, qHTS therapeutic library screen (AID 1346987); further: nearly all actives have a fitted effect of over 65% in size; further: potency means the concentration at half of the fitted maximal effect
# Summary of the method: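 P-gp-mediated resistance screen: KB-8-5-11 cells treated 72 h with compounds in dose-response. CellTiter-Glo viability.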
# [9] = Natriuretic polypeptide receptor (hNpr1) antagonism - Pilot counterscreen GloSensor control cell line (AID 1347045; calls by dose curve; further: series mostly up to about 38 µM)
# Summary of the method: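 This counterscreen uses HEK293 cells expressing the GIP/pGS-40F cGMP biosensor. Compound-treated cells are challenged with 50 uM sodium nitroprusside, and the luciferase signal is compared before and after stimulation.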
# [10] = molecular target: Atrial natriuretic peptide receptor 2 (Homo sapiens) (UniProt P20594); test: Natriuretic polypeptide receptor (hNpr2) antagonism - Pilot subtype selectivity assay (AID 1347050; calls by dose curve)
# Summary of the method: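 HEK293 cells expressing hNpr2 and a GloSensor cGMP luciferase sensor, 1500/well, preloaded 2 h with 2% GloSensor reagent, compound 30 min, then 1 nM hNppC for 20 min. Antagonism from luminescence after versus baseline pre-read; LOPAC in 1:5 titrations.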
# [11] = molecular target: T1, Tyrosine-protein phosphatase non-receptor type substrate 1 (Homo sapiens) + Leukocyte surface antigen CD47 (Homo sapiens) (UniProt P78324+Q08722); test: CD47-SIRPalpha protein protein interaction - LANCE assay qHTS validation (AID 1347057; active means well fitted curve in the direction sought with a large enough effect in the signal ratio, with a control signal flat, not every such curve was filed as active; the % refers to the signal ratio; further: series mostly up to about 38 µM)
# Summary of the method: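 First, His-tagged CD47 and Eu-labelled anti-His antibody met the compound for 30 min; next, site-specifically biotinylated SIRPalpha was added for 30 min; finally streptavidin-APC was added before reading the TR-FRET ratio.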
# [12] = molecular target: T1, Tyrosine-protein phosphatase non-receptor type substrate 1 (Homo sapiens) + Leukocyte surface antigen CD47 (Homo sapiens); test: CD47-SIRPalpha protein protein interaction - Alpha assay qHTS validation (AID 1347059);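 further: bead proximity luminescence from CD47 binding SIRPalpha after compound preincubation with SIRPalpha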
# Summary of the method: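 Biotinylated Avi-tagged SIRPalpha (25 nM) preincubated 30 min with compound, then His-tagged CD47 (12.5 nM) added 30 min; AlphaScreen with Ni-NTA acceptor and streptavidin donor beads. PBS pH 7.4, 0.05% IGEPAL, room temperature; 7-point titrations.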
# [13] = molecular target: Parathyroid hormone/parathyroid hormone-related peptide receptor (Homo sapiens) (UniProt Q03431); test: qHTS for PTHR1 Agonists: Optimization Screen against the NCGC LOPAC library (AID 1347079);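 further: GloSensor cAMP luminescence in HEK-293 GP2 cells expressing human PTHR1 with IBMX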
# Summary of the method: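 Compounds were tested across a qHTS titration. PTHR1-expressing GP2 cells report cAMP rises via GloSensor luminescence after 1 hr compound exposure at 37C with IBMX present.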
# T1 sequence (P78324 whole entry, looked up): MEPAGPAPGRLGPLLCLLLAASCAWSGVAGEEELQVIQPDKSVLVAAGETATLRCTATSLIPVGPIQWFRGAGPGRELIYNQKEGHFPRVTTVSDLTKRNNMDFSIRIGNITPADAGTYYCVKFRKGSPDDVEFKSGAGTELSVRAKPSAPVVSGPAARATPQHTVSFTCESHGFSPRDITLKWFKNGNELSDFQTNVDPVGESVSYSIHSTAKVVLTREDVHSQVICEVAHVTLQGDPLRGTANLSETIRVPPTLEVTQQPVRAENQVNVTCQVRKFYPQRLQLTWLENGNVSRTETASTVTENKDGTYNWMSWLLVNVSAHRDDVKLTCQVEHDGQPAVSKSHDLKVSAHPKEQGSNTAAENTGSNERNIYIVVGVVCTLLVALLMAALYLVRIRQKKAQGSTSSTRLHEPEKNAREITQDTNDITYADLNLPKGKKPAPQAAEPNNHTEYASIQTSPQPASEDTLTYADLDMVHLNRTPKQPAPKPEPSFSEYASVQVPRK
# T1 sequence (Q08722 whole entry, looked up): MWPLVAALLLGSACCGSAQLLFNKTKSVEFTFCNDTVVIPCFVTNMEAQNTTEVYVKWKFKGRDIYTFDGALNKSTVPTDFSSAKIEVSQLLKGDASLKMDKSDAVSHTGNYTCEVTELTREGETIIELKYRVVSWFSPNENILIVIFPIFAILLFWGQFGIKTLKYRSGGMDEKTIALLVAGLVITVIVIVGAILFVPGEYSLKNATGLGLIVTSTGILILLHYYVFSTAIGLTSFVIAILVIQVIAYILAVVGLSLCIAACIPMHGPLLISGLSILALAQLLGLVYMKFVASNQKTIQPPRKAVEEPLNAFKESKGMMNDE
# Chain of Parathyroid hormone/parathyroid hormone-related peptide receptor (Homo sapiens) (Q03431 whole entry, looked up): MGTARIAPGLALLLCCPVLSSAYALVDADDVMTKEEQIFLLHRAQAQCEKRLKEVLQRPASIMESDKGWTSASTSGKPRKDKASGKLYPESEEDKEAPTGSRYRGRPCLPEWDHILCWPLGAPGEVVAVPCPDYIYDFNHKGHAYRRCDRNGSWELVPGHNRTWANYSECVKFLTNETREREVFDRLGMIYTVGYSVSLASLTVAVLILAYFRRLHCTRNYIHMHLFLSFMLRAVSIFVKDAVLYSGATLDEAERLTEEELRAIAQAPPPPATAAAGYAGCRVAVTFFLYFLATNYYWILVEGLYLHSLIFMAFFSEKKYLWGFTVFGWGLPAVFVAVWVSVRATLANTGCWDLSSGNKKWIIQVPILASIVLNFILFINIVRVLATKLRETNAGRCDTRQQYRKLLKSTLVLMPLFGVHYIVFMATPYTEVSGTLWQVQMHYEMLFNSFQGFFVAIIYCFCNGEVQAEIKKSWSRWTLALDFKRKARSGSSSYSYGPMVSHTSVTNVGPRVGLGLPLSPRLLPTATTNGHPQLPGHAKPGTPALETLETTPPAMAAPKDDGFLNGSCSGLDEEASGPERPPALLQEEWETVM
# Chain of Atrial natriuretic peptide receptor 2 (Homo sapiens) (P20594 whole entry, looked up): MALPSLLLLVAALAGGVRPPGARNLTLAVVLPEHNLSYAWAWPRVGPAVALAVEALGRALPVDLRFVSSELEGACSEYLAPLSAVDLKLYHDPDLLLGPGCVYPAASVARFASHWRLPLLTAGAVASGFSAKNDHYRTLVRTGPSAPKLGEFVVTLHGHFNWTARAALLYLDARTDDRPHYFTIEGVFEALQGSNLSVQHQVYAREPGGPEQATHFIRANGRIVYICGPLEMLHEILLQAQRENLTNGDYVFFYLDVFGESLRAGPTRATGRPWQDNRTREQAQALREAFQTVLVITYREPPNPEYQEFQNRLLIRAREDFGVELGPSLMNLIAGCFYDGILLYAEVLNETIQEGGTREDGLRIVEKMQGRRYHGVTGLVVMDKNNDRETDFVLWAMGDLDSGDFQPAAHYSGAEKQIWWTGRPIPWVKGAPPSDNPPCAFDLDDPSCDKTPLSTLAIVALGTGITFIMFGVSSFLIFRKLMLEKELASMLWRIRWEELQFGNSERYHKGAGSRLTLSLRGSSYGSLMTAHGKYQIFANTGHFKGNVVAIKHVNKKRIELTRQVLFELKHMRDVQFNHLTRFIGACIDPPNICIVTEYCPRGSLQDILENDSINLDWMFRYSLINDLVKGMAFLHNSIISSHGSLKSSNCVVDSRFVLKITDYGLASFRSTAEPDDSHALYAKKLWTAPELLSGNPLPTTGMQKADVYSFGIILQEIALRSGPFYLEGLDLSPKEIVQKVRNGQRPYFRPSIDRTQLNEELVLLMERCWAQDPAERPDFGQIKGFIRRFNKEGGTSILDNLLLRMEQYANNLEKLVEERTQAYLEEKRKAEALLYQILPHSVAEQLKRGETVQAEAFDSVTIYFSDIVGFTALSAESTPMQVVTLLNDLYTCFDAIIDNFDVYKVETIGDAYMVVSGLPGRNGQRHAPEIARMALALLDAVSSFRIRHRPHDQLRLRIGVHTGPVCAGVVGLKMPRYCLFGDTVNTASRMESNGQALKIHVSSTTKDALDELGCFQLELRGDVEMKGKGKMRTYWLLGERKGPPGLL
structure (smiles),measurement,setting,value
O=C(O)c1cn(C2CC2)c2cc(Cl)c(F)cc2c1=O,Potency,[1],inactive
same,Potency,[2],inactive
same,Potency,[3],inactive
same,Potency,[4],inactive
same,Potency,[5],inactive
same,Potency,[6],inactive
COC(=O)[C@H]1[C@H]2C[C@@H]3c4[nH]c5cc(OC)ccc5c4CCN3C[C@H]2C[C@@H](OC(=O)/C=C/c2ccc(O)c(OC)c2)[C@@H]1OC,Potency,[1],inactive
same,Potency,[2],inactive
same,Potency,[3],inactive
same,Potency,[4],inactive
CO/N=C(/C(=O)N[C@@H]1C(=O)N2C(C(=O)[O-])=C(C[n+]3ccn4ncccc43)CS[C@H]12)c1nsc(N)n1,Potency,[1],inactive
same,Potency,[2],inactive
same,Potency,[3],inactive
same,Potency,[4],inactive
same,Potency,[5],inactive
N#C/C(=C1/SC[C@@H](c2ccc(Cl)cc2Cl)S1)n1ccnc1,outcome,[7],inactive
same,Potency,[8],inactive
Nc1c2ccccc2nc2ccccc12,Potency,[1],inactive
same,Potency,[8],13 µM (active)
same,Potency,[4],21.1 µM (active)
same,Potency,[6],6.68 µM (active)
OCc1cccnc1,outcome,[7],inactive
same,Potency,[8],inactive
same,Potency,[2],inactive
same,Potency,[3],inactive
same,Potency,[4],inactive
same,Potency,[5],inactive
same,Potency,[6],inactive
CN1CCC(Nc2ncc3ncnc(Nc4ccc(F)c(Cl)c4)c3n2)CC1,outcome,[7],inactive
same,Potency,[8],inactive
same,Potency,[3],inactive
same,Potency,[4],inactive
same,Potency,[5],inactive
same,Potency,[6],21.1 µM (active)
CO/N=C(\C(=O)O)c1csc(NC(=O)CCl)n1,outcome,[7],inactive
same,Potency,[2],inactive
same,Potency,[3],inactive
same,Potency,[4],inactive
same,Potency,[5],inactive
same,Potency,[6],inactive
CN1CCN(N)CC1,outcome,[7],inactive
same,Potency,[2],inactive
same,Potency,[3],inactive
same,Potency,[4],inactive
same,Potency,[5],inactive
same,Potency,[6],inactive
CCN(CC)CC(=O)Nc1c(C)cccc1C(=O)OC,Potency,[2],inactive
same,Potency,[3],inactive
same,Potency,[4],inactive
same,Potency,[5],inactive
same,Potency,[6],inactive
Clc1ccc2c(c1)Nc1ccccc1S2,outcome,[7],inactive
same,Potency,[2],inactive
same,Potency,[3],inactive
same,Potency,[4],inactive
same,Potency,[6],inactive
Cc1cc(CCCOc2c(C)cc(-c3noc(C(F)(F)F)n3)cc2C)on1,outcome,[7],inactive
same,Potency,[2],inactive
same,Potency,[4],inactive
same,Potency,[6],inactive
O=C(O)Cc1ccc(OCCNC[C@H](O)c2ccccc2)cc1,outcome,[7],inactive
same,Potency,[8],inactive
same,Potency,[2],inactive
same,Potency,[4],inactive
same,Potency,[5],inactive
same,Potency,[6],inactive
CC(C)C(=O)Nc1cccc(C(F)(F)F)c1,outcome,[7],inactive
same,Potency,[2],inactive
same,Potency,[3],inactive
same,Potency,[4],inactive
same,Potency,[5],inactive
same,Potency,[6],inactive
CSCC[C@H](NC(=O)[C@H](Cc1c[nH]c2ccccc12)NC(=O)CCNC(=O)OC(C)(C)C)C(=O)N[C@@H](CC(=O)O)C(=O)N[C@@H](Cc1ccccc1)C(N)=O,Potency,[2],inactive
same,Potency,[3],inactive
same,Potency,[4],inactive
same,Potency,[5],inactive
same,Potency,[6],inactive
CC(C)(C)c1ccc(O)c(O)c1,outcome,[7],inactive
same,Potency,[2],inactive
same,Potency,[4],24.3 µM (active)
same,Potency,[5],30.6 µM (active)
same,Potency,[6],15.4 µM (active)
CC(=O)N1CCN(c2ccc(O)cc2)CC1,outcome,[7],inactive
same,Potency,[2],inactive
same,Potency,[3],inactive
same,Potency,[5],inactive
same,Potency,[6],inactive
Nc1ccc2c(c1)CN1C(=O)c3ccccc3C1=N2,outcome,[7],inactive
same,Potency,[2],inactive
same,Potency,[3],inactive
same,Potency,[5],inactive
Cc1ncc([N+](=O)[O-])n1C,outcome,[7],inactive
same,Potency,[2],inactive
same,Potency,[3],inactive
same,Potency,[5],inactive
same,Potency,[6],inactive
CC(CC(C#N)(c1ccccc1)C(C)C)N(C)C (stereo not drawn),outcome,[7],inactive
same,Potency,[2],inactive
same,Potency,[3],inactive
same,Potency,[5],inactive
same,Potency,[6],inactive
CCCC(=O)Nc1ccc(O)c(C(C)=O)c1,outcome,[7],inactive
same,Potency,[2],inactive
same,Potency,[3],inactive
same,Potency,[4],inactive
same,Potency,[6],inactive
Cc1cnc(NS(=O)(=O)c2ccc(N)cc2)nc1,outcome,[7],inactive
same,Potency,[2],inactive
same,Potency,[3],inactive
same,Potency,[4],inactive
CCOC(=O)C(=O)CCCCCCl,outcome,[7],inactive
same,Potency,[2],inactive
same,Potency,[3],inactive
same,Potency,[4],inactive
same,Potency,[5],inactive
same,Potency,[6],inactive
C=CCOc1cc(Cl)ccc1C(=O)NCCN(CC)CC,outcome,[7],inactive
same,Potency,[2],inactive
same,Potency,[3],inactive
same,Potency,[4],inactive
same,Potency,[5],inactive
same,Potency,[6],inactive
CCCCCCCCCCCC[N+](C)(C)Cc1ccccc1,outcome,[7],inactive
same,Potency,[8],inactive
same,Potency,[4],16.8 µM (active)
same,Potency,[5],inactive
same,Potency,[6],8.41 µM (active)
COCCc1ccc(OCC2CO2)cc1 (stereo not drawn),outcome,[7],inactive
same,Potency,[3],inactive
same,Potency,[4],inactive
same,Potency,[5],inactive
same,Potency,[6],inactive
CC(NC(CCc1ccccc1)C(=O)O)C(=O)N1C(=O)N(C)CC1C(=O)O (stereo not drawn),Potency,[2],inactive
same,Potency,[3],inactive
same,Potency,[4],inactive
same,Potency,[5],inactive
C[N+](C)(C)CCO,Potency,[8],inactive
same,Potency,[9],inactive
same,Potency,[10],inactive
same,Potency,[2],inactive
same,outcome,[11],inactive
same,Potency,[12],inactive
same,outcome,[13],inactive
CC(=O)N(CC(=O)N(C)C)c1ccccc1,outcome,[7],inactive
same,Potency,[2],inactive
same,Potency,[3],inactive
same,Potency,[4],inactive
same,Potency,[5],inactive
Cc1ccc(C(=O)Oc2ccc(C(O)CNC(C)(C)C)cc2OC(=O)c2ccc(C)cc2)cc1 (stereo not drawn),outcome,[7],inactive
same,Potency,[2],inactive
same,Potency,[3],inactive
same,Potency,[5],inactive
CCCCCOc1ccccc1/C(=C\SC)n1ccnc1,outcome,[7],inactive
same,Potency,[2],inactive
same,Potency,[4],inactive
same,Potency,[5],inactive
same,Potency,[6],26.6 µM (active)
O=C(CS(=O)Cc1ccco1)NC/C=C\COc1cc(CN2CCCCC2)ccn1 (stereo not drawn),Potency,[2],inactive
same,Potency,[3],inactive
same,Potency,[4],inactive
same,Potency,[5],inactive
CC(C)(c1ccc(O)cc1)c1ccc(O)cc1,outcome,[7],inactive
same,Potency,[2],inactive
same,Potency,[3],inactive
same,Potency,[4],inactive
same,Potency,[5],inactive
same,Potency,[6],inactive
Nc1nnnn1-c1ccccc1,Potency,[8],inactive
same,Potency,[2],inactive
same,Potency,[3],inactive
same,Potency,[4],inactive
same,Potency,[5],inactive
same,Potency,[6],inactive
COC(=O)CCCCC(CCSS/C(CCO)=C(\C)N(C=O)Cc1cnc(C)nc1N)SC(C)=O (stereo not drawn),outcome,[7],inactive
same,Potency,[2],inactive
same,Potency,[3],inactive
same,Potency,[4],inactive
same,Potency,[5],inactive
same,Potency,[6],inactive
CCOc1ccccc1OCC1CNCCO1 (stereo not drawn),Potency,[2],inactive
same,Potency,[3],inactive
same,Potency,[4],inactive
same,Potency,[6],inactive
Cc1c(C)c2c(c(C)c1OC(=O)CCC(=O)OCCO)CC[C@@](C)(CCC[C@H](C)CCC[C@H](C)CCCC(C)C)O2,outcome,[7],inactive
same,Potency,[8],inactive
same,Potency,[2],inactive
same,Potency,[5],inactive
OCc1c[nH]c2ccccc12,outcome,[7],inactive
same,Potency,[8],inactive
same,Potency,[2],inactive
same,Potency,[4],inactive
CCOC(=O)OCC/C(SC(=O)OCC)=C(\C)N(C=O)Cc1cnc(C)nc1N,outcome,[7],inactive
same,Potency,[8],inactive
same,Potency,[2],inactive
same,Potency,[3],inactive
same,Potency,[5],inactive
same,Potency,[6],inactive
COC(=O)c1cc(Cl)ccc1OC,outcome,[7],inactive
same,Potency,[2],inactive
same,Potency,[3],inactive
same,Potency,[4],inactive
same,Potency,[5],inactive
same,Potency,[6],inactive
COC(=O)c1cc(Cl)c(NC(C)=O)cc1OC,outcome,[7],inactive
same,Potency,[2],inactive
same,Potency,[3],inactive
same,Potency,[4],inactive
same,Potency,[5],inactive
same,Potency,[6],inactive
Cc1ccc2ccc(Cl)cc2n1,outcome,[7],inactive
same,Potency,[2],inactive
same,Potency,[3],inactive
same,Potency,[4],inactive
same,Potency,[5],inactive
same,Potency,[6],inactive
CC(C)(C)C1CCC(CC2=C(O)c3ccccc3C(=O)C2=O)CC1 (stereo not drawn),outcome,[7],inactive
same,Potency,[3],inactive
same,Potency,[4],3.35 µM (active)
